An excerpt weighted towards active compounds, which were near 21% of everything screened.
DRD3 antagonist: D3 dopamine receptor (human) antagonism. P35462. D3R cells, DiscoveRx beta-arrestin luminescence, antagonist mode; hits give low values. max response, negative = inhibition, %. actives 2.5% (n = 360,000). AID 652054; in the data active means max response below about -50%; inconclusive means no clear call, values can overlap the other calls
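Cells expressing the human receptor were seeded at 1500 cells/well, incubated overnight at 37 degrees C in 5% CO2, then exposed to library compounds with dopamine controls for 90 minutes at 37 degrees C before luminescent detection.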
TDP1 cell noCPT: qHTS for Inhibitors of human tyrosyl-DNA phosphodiesterase 1 (TDP1): qHTS in cells in absence of CPT | actives 15% (n = 420,000) | DT40 Tdp1-/- hTDP1 cells, no CPT, ATP luminescence, 48 h | Potency, µM (doses to about 46.2 µM), most hits filed as inhibitors; further: nearly all actives have a fitted effect of over 55% in size
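Readout: luminescence from CellTiter-Glo after 30 min in the dark at RT. Cells: DT40 Tdp1-/- with stable hTDP1, 400/well. Exposure: compounds alone, ≥48 hr, 37 °C.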
ClpP mod: qHTS Assay for Activators of ClpP. ATP-dependent Clp protease proteolytic subunit (Bacillus subtilis (strain 168)), P80244. purified B. subtilis ClpP, FRET peptide cleavage, 20 min. Potency, µM (highest dose often 57.5 µM). actives 1.9% (n = 340,000). AID 651965, 2013; active means well fitted falling curve with a large enough effect; inconclusive means small, poorly fitted or top-dose-only effect; inactive means no such curve, though single readings can be large or run the other way; further: the source files actives as falling curves though it sought activators and does not explain the sign; nearly all actives have a fitted effect of over 65% in size
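Buffer: 100 mM Tris/HCl pH8, 100 mM KCl, 0.05% low protease BSA, 2.5% glycerol, 0.01% Tween-20. ClpP 10 microg/mL final; 20 min RT; delta FRET normalized to ADEP and DMSO controls.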
TDP1 cell CPT: growth inhibition of DT40 Tdp1-/-;hTDP1 cells with camptothecin (screen for TDP1 inhibitors); chicken DT40 Tdp1-/-;hTDP1 cells + 20 nM CPT, ATP luminescence, 48 h; Potency, µM (doses to about 46.2 µM), actives largely listed as inhibitors; actives 12% (n = 420,000); further: nearly all actives have a fitted effect of over 55% in size
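Chicken DT40 Tdp1-/- cells complemented with human TDP1, 400 cells/well, exposed to compounds plus 20 nM camptothecin for at least 48 h at 37 C; viability read as ATP content by CellTiter-Glo luminescence.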
IL1B secr inh: inflammasome signaling inhibition, IL-1 beta readout | AID 743279 | actives 4.7% (n = 360,000) | THP-1 LPS/ATP IL-1B secretion, AlphaLISA, 16 h; hits give low values | activity change, % at 57.5 µM; in the data active means activity change below about -50%; inconclusive means mostly about -30% to -49%
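Secreted IL-1B measured by AlphaLISA bead assay after 16 h compound exposure of THP-1 cells; compounds (final up to 57.5 uM) added 1 h before LPS (250 ng/mL) and ATP (1.25 mM) stimulation; lower signal means less secretion.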
DRD3 agonist: activates the human D3 dopamine receptor | P35462 | D3R DiscoveRx beta-arrestin cells, luminescence, 90 min | max activation, % | actives 0.58% (n = 410,000); in the data active means max activation above about 30%
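Agonist mode: compounds and dopamine controls were applied to plated cells for 90 min at 37 degrees C after an overnight attachment at 1500 cells/well. Luminescent read-out followed 30 - 60 minutes at room temperature with DiscoveRx detection reagent.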
A number is an active result; . = inactive; ? = inconclusive; / = no result given; ! = not active in a repeat. Unless noted, the call rests on the fitted dose curve; in most records, active means well fitted inhibition curve with a large enough effect; inconclusive means small, poorly fitted or top-dose-only effect; inactive means flat fitted curve, though single readings scatter.

SMILES	DRD3 antagonist	TDP1 cell noCPT	ClpP mod	TDP1 cell CPT	IL1B secr inh	DRD3 agonist
CCc1ccc2[nH]c(=O)c(CN(Cc3ccco3)Cc3nnnn3Cc3ccco3)cc2c1	/	13µM	.	?	/	/
COCCNC(=O)Nc1ccc2c(c1)N(C)C(=O)c1ccccc1S2	.	.	/	.	.	.
O=C(CSc1ncnc2c1nnn2Cc1ccccc1)NC1CCCC1	.	.	/	.	?	.
O=C(Nc1ccc2nccnc2c1)N1CCCCCC1	/	.	.	?	/	/
Cc1ccc(-n2c(O)c(/C=N/n3cnnc3)c3ccccc3c2=O)cc1	-109!	.	?	.	.	.
CC(C)NC(=O)c1ccc2sc([C@H]3C[C@H](O)[C@@H](CO)O3)nc2c1	?	.	.	.	.	.
Cc1ccc(NC(=O)CN2CCc3cc4c(cc3C2C)OCCCO4)cc1 (configuration not stated)	.	?	.	?	?	.
c1ccc(-c2nc(N3CCCC3)nc3ccccc23)cc1	.	?	/	.	.	.
O=C(c1ccccc1)N1CCCC(c2nc3c(nnn3Cc3ccccc3)c(=O)[nH]2)C1 (configuration not stated)	?	.	.	.	.	.
N#CCCN(C(=O)COC(=O)C1CCN(S(=O)(=O)c2ccc3c(c2)OCCO3)CC1)c1ccccc1	.	.	.	.	.	.
Fc1ccccc1/C=N/n1c(COc2ccccc2)n[nH]c1=S	.	.	.	.	.	.
CC(C)CC(=O)NCC1(N(C)C)CCCCC1	/	.	.	.	/	.
CC(C)(C)c1ccc(C(=O)C[n+]2ccc(Cl)c3ccc(Cl)cc32)cc1	/	0.355µM	.	0.891µM	/	/
CCc1cc[n+](CC(=O)c2ccc(F)cc2)cc1C(=O)O	/	.	.	.	/	/
COCCCNC(=O)CC1C[C@H](C(=O)N2CCCCC2)[C@@]2(CCc3ccccc3)c3[nH]c4ccc(OC)cc4c3CCN2C1=O (some centres not stated)	.	?	.	?	.	.
COc1ccccc1-c1c(C)c(C)nc(N)c1C#N	.	.	22µM	.	.	.
O=C(COC(=O)/C=C/c1ccc(C(F)(F)F)cc1)NCC1CCCCC1	.	?	.	?	.	.
CCCC(=O)NCC(c1ccc2c(c1)OCO2)N1CCN(c2ccc(F)cc2)CC1 (configuration not stated)	/	21µM	.	?	/	.
Cc1cc(C)cc(C(=O)NCCc2sc(-c3ccc(F)cc3)nc2C)c1	/	20.6µM	.	13µM	/	.
COCCn1c(C)cc(/C=C2/SC(=O)N(C(C)C(=O)OC)C2=O)c1C (configuration not stated)	.	25.9µM	.	?	.	.
Cc1nc(Nc2ccccc2)sc1C(=O)Nc1ccccc1	.	?	.	21µM	-65	.
Cc1c(Cl)cccc1NC(=O)CSc1nc2ncc(Cl)cc2[nH]1	.	?	.	?	.	.
COc1ccc(-c2nc3cc(C)ccn3c2NC(=O)c2c(F)cccc2Cl)cc1	.	.	.	.	.	.
Cc1ccnc(NC(=S)NC(=O)/C=C/c2ccco2)c1	-51	9.2µM	.	10µM	.	.
CC(NC(=O)OCc1ccccc1)C(=O)Oc1cc2oc(=O)cc(-c3ccccc3)c2cc1Cl (configuration not stated)	.	?	25µM	.	.	.
SMILES	DRD3 antagonist	TDP1 cell noCPT	ClpP mod	TDP1 cell CPT	IL1B secr inh	DRD3 agonist
Clc1cccc(Cc2c(-c3ccco3)nc3ccc(Cl)cn23)c1	?	23µM	.	21µM	-59	.
CC(=O)c1ccc(S(=O)(=O)N2CCN(CCOc3ccccc3)CC2)cc1	-59	?	.	?	.	.
CCc1cccc(-n2c(=O)c3cccnc3n2CC(=O)NCc2ccccc2Cl)c1	/	?	.	?	/	.
CN(CC(=O)Nc1cccc(F)c1)C(=O)C1CC(=O)N(Cc2ccccc2)C1 (configuration not stated)	.	.	.	.	.	.
CCCCC(=O)Nc1ccc(NCc2ccc(C)s2)cc1	.	3.66µM	.	?	.	.
COc1ccc(C(=O)Nc2ccc(N3CCOCC3)cc2)cc1S(=O)(=O)N1CCOCC1	.	.	.	.	.	.
COc1ccc(-c2cccc(-c3nc4ccc(Cl)cn4c3NC3CCCCC3)c2)cc1	.	21µM	?	18µM	.	.
Cc1ccc(C(=O)CCC(=O)NNC(=O)c2ccccc2O)cc1	.	.	.	.	.	.
CC(C)(C)NC(=O)C(c1ccnc2ccccc12)n1c(=O)c(-c2cc3ccccc3[nH]2)nc2ccccc21 (configuration not stated)	.	18µM	.	?	.	.
Cc1ccc2c(c1)c1n[nH]c(=S)nc1n2CCc1ccccc1	.	26µM	.	16µM	.	.
Cc1ncsc1C(=O)N1N=C2/C(=C/c3ccccc3)CCCC2C1c1ccccc1 (configuration not stated)	.	?	35µM	?	.	.
CCOC(=O)c1c(N)nn(C(=O)C(C)C)c1-c1ccccc1	.	13µM	.	?	.	.
Cc1ccc(CNC(=O)CN2N=C(c3ccc(C)cc3)CCC2=O)cc1	/	.	.	.	/	.
O=C(c1cccs1)n1nc(-c2ccccc2)nc1NCc1ccco1	.	?	?	20.6µM	.	.
CCN(CC)c1ccc(/C=N/NC(=O)c2cc(C)nc3ccccc23)cc1	.	?	.	.	.	.
Cc1ccc(CCNC(=O)Cn2c(-c3cccs3)cc3ccccc32)cc1	/	?	.	?	/	.
Cc1ccc(CNC(=O)Nc2cn(CC(C)C)c(=O)c3ccccc23)cc1	/	?	.	.	/	.
COc1cccc(-c2ccc3ncnc(NC4CCNCC4)c3c2)c1	/	13µM	/	?	/	/
N#CC(c1ccncc1)(c1ncc(C(F)(F)F)cc1Cl)N1CCOCC1 (configuration not stated)	.	?	/	.	-77	.
Cc1cccc(-c2nc3c4ccccc4n(Cc4cccc(Cl)c4)c(=O)n3n2)c1	/	10µM	.	21µM	/	.
COc1ccc(-c2nc(NC(=O)c3c(C)noc3C)sc2C)cc1	.	21µM	?	10µM	.	.
Cc1ccc(/C=C2\SC(=S)N(CCC(=O)N3CCOCC3)C2=O)cc1	.	18.4µM	.	16.4µM	.	.
CCc1ccc(OCc2cc(=O)n3c4c(sc3n2)CCCC4)cc1	/	?	.	.	/	.
COc1ccc2[nH]c(=O)c(CN(C3CCCCC3)C(c3nnnn3Cc3ccco3)C(C)C)cc2c1 (configuration not stated)	.	?	.	12µM	-93	.
